UGM FP inh: inhibitors of M. tuberculosis UDP-galactopyranose mutase. actives 0.06% (n = 320,000). purified UGM, fluorescence polarization probe displacement. AID 504406. inhibition, % at 10 µM. P9WIQ1; in the data active means inhibition above about 10%, passing the limit was not always enough; inconclusive means no clear call, values can overlap the other calls
Target sequence (P9WIQ1 whole entry, looked up): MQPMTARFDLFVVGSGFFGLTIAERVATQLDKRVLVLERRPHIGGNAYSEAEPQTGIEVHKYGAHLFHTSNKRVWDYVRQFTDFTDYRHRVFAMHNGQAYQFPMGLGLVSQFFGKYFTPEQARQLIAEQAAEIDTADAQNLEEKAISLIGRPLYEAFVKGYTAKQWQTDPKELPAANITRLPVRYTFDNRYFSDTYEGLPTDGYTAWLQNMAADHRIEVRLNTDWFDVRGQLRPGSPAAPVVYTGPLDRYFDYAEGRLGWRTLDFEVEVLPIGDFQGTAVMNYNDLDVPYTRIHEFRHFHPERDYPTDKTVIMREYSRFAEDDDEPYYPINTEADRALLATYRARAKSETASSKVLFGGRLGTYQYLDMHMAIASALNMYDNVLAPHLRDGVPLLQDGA
Vc quorum ag-1: induces V. cholerae light production without autoinducers; V. cholerae BH1578 lux reporter, luminescence, 6 h; activation, % at 18.7 µM; actives 0.16% (n = 350,000); AID 588436; in the data active means activation mostly above about 9.7%, no sharp cut-off; inconclusive means no clear call, values can overlap the other calls; inactive means mostly below about 3.7%
Mtb bLac sens: beta-lactam sensitization of Mtb H37Rv. M. tuberculosis H37Rv growth with meropenem, percent inhibition. inhibition, % at 25 µM. actives 0.27% (n = 330,000). AID 434955;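 further: growth measured after seven days incubation then overnight dye step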
Rv3671c protease: Rv3671c (M. tuberculosis) protease inhibition. P9WHR9. inhibition, % at 5.96 µM. AID 2606. actives 0.048% (n = 320,000); in the data active means inhibition above about 38%;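 further: extracellular domain of Rv3671c used as enzyme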
MazEF act: MazEF (E. coli) toxin RNase activation; P0AE70; actives 0.32% (n = 350,000); FAM/BHQ RNA-DNA oligo cleavage fluorescence, 5 h; activation, % at 20 µM; AID 504720; in the data active means activation above about 50%
Target sequence (P0AE70 whole entry, looked up): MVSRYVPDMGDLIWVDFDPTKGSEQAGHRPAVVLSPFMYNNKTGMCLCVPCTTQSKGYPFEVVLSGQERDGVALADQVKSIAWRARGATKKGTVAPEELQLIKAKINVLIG
FadD28 binding: M. tuberculosis FadD28 bisubstrate binding inhibition; FadD28 bisubstrate probe binding, fluorescence polarization; inhibition, % at 12.5 µM; actives 0.22% (n = 360,000); AID 588549; in the data active means inhibition above about 8.5%, passing the limit was not always enough; inconclusive means no clear call, values can overlap the other calls
DNA intercalat: DNA intercalation detected by acridine orange polarization counter-screen. actives 60% (n = 35). acridine orange-DNA binding, fluorescence polarization. AID 463198. shares compounds with UGM FP inh. AC50, µM;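 active means fitted AC50 no greater than ten times the top concentration tested, cut at about 17 µM in these data; inconclusive means flat fit with 30 to 70% signal change, or an unreliable fit; inactive means AC50 beyond ten times the top concentration tested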
Vc quorum ag-2: inducers of V. cholerae quorum light production without autoinducers; V. cholerae BH1578 lux reporter, luminescence, 6 h; shares compounds with Vc quorum ag-1; 620 tested, under 10 active; AID 602243; activation, % at 50 µM
HeLa 24h tox: kills HeLa cells within 24 hours; HeLa viability, CellTiter-Glo ATP luminescence; AID 624140; shares compounds with Vc quorum ag-1; 25 tested, under 10 active; activity change, negative = cytotoxicity, % at 35 µM;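 active means signal drop with fitted half-maximal concentration at or below twice the highest valid dose; inconclusive means flat curve with 30 to 70% loss, or poor fit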
Each line names hits and unclear results; the compound was inactive in the other large screens (follow-up assays come after a bar, where shown). A selection: hits, their analogues and other compounds. The true share with any hit is near 0.74%. Unless noted, how the calls were made is not given here.

COC(=O)c1cc2c(=O)c3ccccc3oc2nc1C	none (no result: Rv3671c protease, FadD28 binding)
CCCC(C)NC(=O)Cc1ccccc1 (stereo not given)	none
Cc1ccc(C(=O)Nc2nnc(COCCO)s2)cc1	none (no result: UGM FP inh, Mtb bLac sens, Rv3671c protease, MazEF act)
COc1cccc(CNC(=O)C2CSC3(C)CCC(=O)N23)c1 (stereo not given)	none | Vc quorum ag-2 inactive
CC(C)n1nnnc1SCC(=O)Nc1ccc2c(c1)OCCO2	none (no result: Vc quorum ag-1, MazEF act, FadD28 binding)
COc1ccc(Oc2nc(-c3cccnc3)nc3ccccc23)cc1	none
Nc1cccc2cc(-c3ccccc3)oc12	none
CCCS(=O)(=O)N1CCCC(C(=O)NCCCN(C)c2ccccc2)C1 (stereo not given)	Vc quorum ag-1 17 | Vc quorum ag-2 inactive
C=CCn1c(=O)c(C(=O)NC(C)c2ccccc2)c(O)c2ccccc21 (stereo not given)	Vc quorum ag-1 451 | Vc quorum ag-2 inactive
N#CCSc1ccccc1NC(=O)COC(=O)CCNC(=O)c1ccc([N+](=O)[O-])cc1	none (no result: UGM FP inh, Mtb bLac sens, Rv3671c protease) | Vc quorum ag-2 inactive
COc1ccc(C(OC(=O)c2ccco2)C(=O)NC(C)(C)C)cc1OC (stereo not given)	none (no result: UGM FP inh, Mtb bLac sens, Rv3671c protease)
C[C@@H]1CN([C@@H](C)CO)C(=O)c2cc(-c3ccccc3F)cnc2O[C@H]1CN(C)Cc1cccc(F)c1	none (no result: UGM FP inh, Mtb bLac sens, Rv3671c protease)
COC(=O)C1=C(C)N=C2SCCC(=O)N2C1c1cc(Br)ccc1OC (stereo not given)	none
O=C(CSc1nnc2ccccn12)c1ccc2c(c1)OCCO2	Vc quorum ag-1 active | Vc quorum ag-2 inactive
CCOC(=O)CNc1c(-c2ccc(Cl)cc2)nc2cnccn12	Vc quorum ag-1 25 | Vc quorum ag-2 inactive
CN1C(=O)Cc2cc(S(=O)(=O)Nc3ccc(N4CCOCC4)cc3)ccc21	none
O=C(NCc1cccc(F)c1)c1cccc2c1C(=O)c1ccc(N3CCCC3)cc1S2(=O)=O	none
CCN(CC)S(=O)(=O)c1cccc(C(=O)OCC(=O)C23CC4CC(CC(C4)C2)C3)c1	none | Vc quorum ag-2 inactive
CCOc1ccc2cc(C#N)c(SCC(=O)N3CCC(C)CC3)nc2c1	none | Vc quorum ag-2 inactive
CC(=O)C(CC(=O)N1CCCc2ccccc21)C(=O)Nc1ccc(F)cc1 (stereo not given)	none | Vc quorum ag-2 inactive
Cc1cccc(NC(=O)CSc2nc(=O)n(CCN3CCOCC3)c3c2CCCC3)c1C	none | Vc quorum ag-2 inactive
COc1ccc(NC(=O)CCS(=O)(=O)c2ccc3c(c2)CCCN3C(C)=O)cc1Cl	Vc quorum ag-1 17 | Vc quorum ag-2 inactive
O=C(COC(=O)c1ccc(Cl)nc1)Nc1ccc2ccccc2c1	none (no result: UGM FP inh, Mtb bLac sens, Rv3671c protease) | Vc quorum ag-2 inactive
CN(C(=O)CSc1nc2ccccc2n1C)C1CCS(=O)(=O)C1 (stereo not given)	none
CCOc1cccc(CNc2nnnn2C)c1	none
Cc1ccc(OCCNC(=O)c2cccc(C)c2)cc1	Vc quorum ag-1 active | Vc quorum ag-2 inactive | HeLa 24h tox inactive
Cc1cc2oc(=O)cc(CN3CCC(C)CC3)c2cc1Cl	Vc quorum ag-1 26 | Vc quorum ag-2 inactive
COc1ccc(-c2nc(C#N)c(NCc3cccnc3)o2)cc1OC	none
COc1ccccc1NC(=O)CCCCCN1C(=O)c2cccc([N+](=O)[O-])c2C1=O	none
COc1ccc(C(=O)COC(=O)CNC(=O)c2ccc(Cl)cc2Cl)c(OC)c1	none | Vc quorum ag-2 inactive
CCOc1ccc(CN(C)C(=O)CCNC(=O)c2ccco2)cc1	none
CCC(C)NC(=O)Cc1ccc(-c2ccccc2)cc1 (stereo not given)	Vc quorum ag-1 active | Vc quorum ag-2 inactive | HeLa 24h tox inactive
COc1ccccc1CCN1CCCC(CN(C)C(=O)c2ccco2)C1 (stereo not given)	none | Vc quorum ag-2 inactive
CC(=O)c1ccccc1OC(=O)c1ccco1	none
CCOc1ccc(Cl)cc1-c1cc(C(=O)NC(C)C)[nH]n1	none (no result: UGM FP inh, Mtb bLac sens, Rv3671c protease, MazEF act)
Clc1ccc(CN2C3=NCCCN3c3ccccc32)cc1	none
O=C1CCN2C=Nc3cccc4ccc1c2c34	UGM FP inh 39 | DNA intercalat 13
Cc1ccc(C=C2C=C(c3ccccc3)OC2=O)cc1	none (no result: UGM FP inh, Mtb bLac sens, Rv3671c protease)
CC(C)c1ccc(CNc2nnnn2C)cc1	none (no result: Vc quorum ag-1) | Vc quorum ag-2 inactive
CCCCn1nnnc1NCc1ccc(N(CC)CC)cc1	Vc quorum ag-1 366 | Vc quorum ag-2 inactive
Cc1ccc(C)c(NC(=O)CCC(=O)NNS(=O)(=O)c2ccc(Cl)cc2)c1	none
CCCCCCCCO	none
O=C(OCC(=O)N1CCCCCC1)c1ccc[nH]c1=O	none
COc1cc(NC(=O)Nc2cccc(Cl)c2)c(OC)cc1NC(=O)CN1CCCCC1	none | Vc quorum ag-2 inactive
Cc1nc2ncnn2c(C)c1Cc1c(Cl)cccc1Cl	Vc quorum ag-1 94 | Vc quorum ag-2 inactive
CC(=O)Nc1ccc(-c2cn3ccsc3n2)cc1	none | DNA intercalat inactive
Cc1nnc2c3ccccc3c(-c3ccc(O)cc3)nn12	Vc quorum ag-1 84 | Vc quorum ag-2 inactive
CC(C)c1ccc(Oc2cccc3c2S(=O)(=O)N(C2CCCC2)CC(COCc2ccccc2)O3)cc1 (stereo not given)	none (no result: UGM FP inh, Mtb bLac sens, Rv3671c protease)
Nc1c([N+](=O)[O-])cc2c3c(cccc13)CC2	none (no result: UGM FP inh, Vc quorum ag-1, Mtb bLac sens, Rv3671c protease, MazEF act)
O=C(NCCC(=O)N1CCN(c2ccccc2F)CC1)c1ccco1	none
O=C(Oc1nsnc1N1CCCCC1)N1CCOCC1	none | Vc quorum ag-2 inactive
Cc1ccc2cc3c(NC(=O)c4ccco4)nn(C)c3nc2c1	none (no result: Vc quorum ag-1) | HeLa 24h tox inactive
O=C(c1ccccc1)c1ccc2nc(-c3ccc(NC(=O)c4ccccc4Br)cc3)[nH]c2c1	none
CCN(CCNC(=O)C1CCCN(S(=O)(=O)CC)C1)c1ccccc1 (stereo not given)	none | Vc quorum ag-2 inactive
O=C(COc1cccc(Cl)c1)Nc1ccccc1N1CCCCC1	none (no result: UGM FP inh) | Vc quorum ag-2 inactive
COc1ccccc1C(=O)NC(=O)COC(=O)CNC(=O)c1ccc(Cl)cc1Cl	none
CCc1nnc(NC(=O)c2ccc3ccccc3n2)s1	none
CCCS(=O)(=O)N1CCCC(C(=O)NCCCN(C)Cc2ccccc2)C1 (stereo not given)	Vc quorum ag-1 17 | Vc quorum ag-2 inactive
COP(=O)(CC(=O)c1ccccc1)CC(=O)c1ccccc1	none
Fc1ccc(Nc2cccc3nccnc23)cc1	none
O=C(c1cccc(S(=O)(=O)N2CCc3ccccc32)c1)N1CCc2ccccc2C1	none (no result: FadD28 binding)
CCOc1ccc2nc(SCC(=O)NC(=O)NCc3ccco3)[nH]c2c1	Vc quorum ag-1 32 | Vc quorum ag-2 inactive
